# Measured values taken from PubChem BioAssay (NCATS).
# Inconclusive results are not listed. Calls of active or inactive are those of the source. Unless noted, calls follow the shape of the full dose curve.
# Tests used:
# [1] = qHTS profiling of the MIPE4 collection as inhibitors of Plasmodium falciparum (DD2) proliferation (Rep 2) (AID 743346; call rule not given here); details: P. falciparum Dd2 in erythrocytes, SYBR Green DNA, 72 h; at 5.51 µM (top of the series) unless noted
# Summary of the method: (§1)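 Parasite DNA was quantified by SYBR Green I fluorescence (ex 485, em 535 nm) after overnight lysis in saponin/Triton buffer at room temperature. Cultures at 0.3% parasitemia and 2.5% hematocrit were first exposed to compound for 72 h at 37 C; signals were normalised to artemisinin (0.29 uM) and vehicle wells.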
# [2] = qHTS profiling of the MIPE4 collection as inhibitors of Plasmodium falciparum (HB3) proliferation (AID 743347; call rule not given here;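 also: plate controls were DMSO vehicle wells for no effect and artemisinin wells for full effect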); details: P. falciparum HB3 in erythrocytes, SYBR Green DNA, 72 h; at 5.51 µM (top of the series) unless noted
# Summary of the method: as §1
# [3] = Cell Viability - BJ (AID 421); details: BJ fibroblast viability, qHTS;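 also: potency is read from the fitted curve at half-maximal effect; cells exposed to compound for 40 hours at 37 °C before readout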
# Summary of the method: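 Luminescent ATP signal (CellTiter-Glo, 20 min at room temperature) served as the read-out of viable BJ cells after 40 hours of compound treatment. Responses were scaled between DMSO and 100 uM tamoxifen, and AC50 values were obtained by Hill modeling.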
# [4] = Cell Viability - Hek293 (AID 427;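 active = compounds whose dose-response curve shows a full or clear partial loss of cell viability, called from curve shape rather than a numeric limit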;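 also: potency is read from the fitted curve at half-maximal effect; cells exposed to compound for 40 hours at 37 °C before reading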); details: qHTS
# Summary of the method: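 Luminescent ATP read-out (CellTiter-Glo, 20 min RT) after 40 hr compound exposure at 37 °C in complete medium. Signal normalized to DMSO (basal) and 100 uM tamoxifen (100% inhibition); concentration-response fitted with the standard Hill equation to give AC50.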
# [5] = Cell Viability - HepG2 (AID 433); details: qHTS;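 also: potency is read from the fitted curve at half-maximal effect; potency for ATP loss meaning cytotoxicity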
# Summary of the method: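 HepG2 hepatocellular carcinoma cells (1500/well) were treated with compounds for 40 h at 37 °C in complete medium; intracellular ATP was read by CellTiter-Glo luminescence. Data were normalized to DMSO and 100 uM tamoxifen, and AC50 came from Hill fits.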
# [6] = Cell Viability - MRC5 (AID 434); details: MRC5 lung fibroblast viability, qHTS;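 also: potency is read from the fitted curve at half-maximal effect; potency reflects cytotoxicity seen as loss of intracellular ATP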
# Summary of the method: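 ATP luminescence read-out (CellTiter-Glo, 20 min RT) after 40 hr, 37 °C compound exposure of 1500 MRC5 cells/well. Data normalized to DMSO (basal) and 100 uM tamoxifen (100% inhibition); AC50 from standard Hill equation.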
# [7] = Cell Viability - SK-N-SH (AID 435); details: SK-N-SH neuroblastoma cell viability qHTS;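 also: potency is read from the fitted curve at half-maximal effect; compound exposure lasted 40 h at 37 °C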
# Summary of the method: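 SK-N-SH human neuroblastoma cells (1500/well) were exposed to compounds in complete medium for 40 h at 37 °C, and intracellular ATP was then measured by CellTiter-Glo luminescence. AC50 was taken from Hill fits, normalized to DMSO and 100 uM tamoxifen.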
# [8] = Cell Viability - N2a (AID 540; active = well fitted cell-killing curve with a large enough effect;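 also: plate controls were DMSO alone for no effect and tamoxifen control for full effect; nearly all actives have a fitted effect of over 45% in size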); details: N2a mouse neuroblastoma cell viability; series mostly up to 92.2 µM
# Summary of the method: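 In this qHTS cytotoxicity screen, ATP-dependent luciferase luminescence reports viable N2a cells after a 40 hr compound exposure in complete culture medium. Potencies are AC50 values from standard Hill equation fits.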
# [9] = Cell Viability - NIH 3T3 (AID 541; active = well fitted cell-killing curve with a large enough effect;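 also: plate controls were DMSO alone for no effect and tamoxifen positive control for full effect; nearly all actives have a fitted effect of over 25% in size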); details: NIH 3T3 cell viability, qHTS; series mostly up to 92.2 µM
# Summary of the method: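 In this cytotoxicity screen, acute toxicity is scored as an ATP drop measured by CellTiter-Glo in NIH 3T3 fibroblasts following a 40 hr, 37 °C incubation with compound.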
# [10] = Cell Viability - SH-SY5Y (AID 544; active = well fitted cell-killing curve with a large enough effect;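 also: 0% = DMSO alone and -100% = 100 µM tamoxifen; nearly all actives have a fitted effect of over 55% in size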); details: SH-SY5Y neuroblastoma cell viability; series mostly up to 92.2 µM
# Summary of the method: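 Quantitative HTS in SH-SY5Y neuroblastoma cells, 40 hr treatment at 37 °C, ATP content by luciferase luminescence; AC50 from Hill fits.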
# [11] = Cell Viability - Renal Proximal Tubule (AID 545; active = well fitted cell-killing curve with a large enough effect;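 also: 0% = DMSO only and -100% = 100 µM tamoxifen; nearly all actives have a fitted effect of over 40% in size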); details: renal proximal tubule cells viability, primary cells of rat origin; series mostly up to 91.7 µM
# Summary of the method: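 Primary rat renal proximal tubule cells (1000/well) were treated with compounds for 40 hr at 37 °C in complete medium. Intracellular ATP was measured by CellTiter-Glo luminescence, and AC50 values came from Hill-equation fits of concentration-response data.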
# [12] = Cell Viability - Mesenchymal (AID 546; active = well fitted cell-killing curve with a large enough effect;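 also: potency is read from the fitted curve at half-maximal effect; cells exposed to compound for 40 hours before reading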); details: mesenchymal cells viability, qHTS; series mostly up to 91.7 µM
# Summary of the method: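 Human renal mesenchymal cells (glomerulus-derived), 1000 cells/well, 5 hr 37 °C pre-incubation; compound 40 hr, 37 °C; CellTiter-Glo, 20 min RT; luminescence; AC50 via Hill equation.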
# [13] = target: Estrogen receptor (Homo sapiens) (UniProt P03372); test: qHTS assay for small molecule agonists of estrogen receptor alpha signaling (AID 588514); details: ER-alpha-UAS-bla HEK293, beta-lactamase ratio, 18 h, percent of full estradiol response, vehicle zero; series mostly up to 76.8 µM;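 also: 0% = vehicle only and 100% = reference agonist; nearly all actives have a fitted effect of over 70% in size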
# Summary of the method: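 Fluorescence from CCF4 cleavage reports ER-alpha-driven beta-lactamase expression in HEK 293 cells treated 18 hrs at 37 C. Data normalized to 17-beta-estradiol (20 nM) and DMSO, fitted to Hill equation.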
# [14] = target: Androgen receptor (Homo sapiens) (UniProt P10275); test: qHTS assay for small molecule antagonists of androgen receptor signaling (AID 588516; active = well fitted curve in the direction sought with a large enough effect in the signal ratio, with a control signal flat, not every such curve was filed as active; the % refers to the signal ratio; also: % is scaled to controls: 0 for no effect and ±100 for the full control effect); details: AR-UAS-bla HEK293, beta-lactamase ratio, antagonist mode, 16 h; series mostly up to 76.8 µM
# Summary of the method: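 AR-UAS-bla-GripTite HEK 293 cells (2000/well, 5 h at 37 C) received compound titrations, then R1881 at 10 nM final; after 16 h at 37 C, CCF4 dye 2 h RT, beta-lactamase fluorescence read; IC50 from Hill fits.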
# [15] = target: Glucocorticoid receptor (Homo sapiens) (UniProt P04150); test: qHTS assay for small molecule agonists of glucocorticoid receptor signaling (AID 588532; active = well fitted curve in the direction sought with a large enough effect in the signal ratio, with a control signal flat; the % refers to the signal ratio;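 also: 100% = dexamethasone at 0.1 µM and 0% = DMSO only wells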); details: HeLa MMTV-bla, beta-lactamase ratio, agonist, 18 h; stronger effect = higher value; percent of dexamethasone control, DMSO zero
# Summary of the method: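 Cells were plated and rested 3-5 h at 37 C, compounds were added in titration and incubated 18 h, then CCF4 substrate was loaded for 2 h at RT before reading blue/green fluorescence. EC50 came from Hill-equation fitting.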
# [16] = target: Glucocorticoid receptor (Homo sapiens) (UniProt P04150); test: qHTS assay for small molecule antagonists of glucocorticoid receptor signaling (AID 588533; active = well fitted inhibition curve with a large enough effect in the signal ratio, with a control signal flat, not every such curve was filed as active; the % refers to the signal ratio;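 also: cells stimulated with 2 nM dexamethasone as agonist; % is scaled to controls: 0 for no effect and ±100 for the full control effect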); details: HeLa MMTV-bla, GRE beta-lactamase ratio, antagonist mode, 18 h; series mostly up to 76.8 µM
# Summary of the method: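 Antagonist-mode qHTS: compound titrations added to GRE-bla HeLa cells, then dexamethasone 2 nM final; 18 h, 37 C. CCF4 FRET fluorescence normalized to dexamethasone and DMSO; IC50 from Hill fit.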
# [17] = qHTS assay for small molecule antagonists of retinoid X receptor alpha signaling (AID 588546; active = well fitted inhibition curve with a large enough effect in the signal ratio, with a control signal flat, not every such curve was filed as active; the % refers to the signal ratio;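 also: cells stimulated with 9-cis-retinoic acid as agonist; % is scaled to controls: 0 for no effect and ±100 for the full control effect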); details: HEK293T RXRa-UAS-bla, beta-lactamase ratio, antagonist mode; measured here: W530 green channel, cytotoxicity proxy
# Summary of the method: (§2)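 Beta-lactamase reporter inhibition, read as CCF4 fluorescence ratio (ex 405, em 460/530 nm) after 2 h at RT. HEK293T UAS-bla cells, 2500/well, were stimulated with 9-cis-RA at 500 or 100 nM final alongside test compound for 18 h at 37 C.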
# [18] = target: Retinoic acid receptor RXR-alpha (Homo sapiens) (UniProt P19793); test: as above; details: HEK293T RXRa-UAS-bla, beta-lactamase ratio, antagonist mode
# Summary of the method: as §2
# [19] = qHTS assay for small molecule disruptors of the mitochondrial membrane potential - 1 hr assay (AID 651754); details: series mostly up to 92.2 µM; also: % is scaled to controls: 0 for no effect and ±100 for the full control effect; nearly all actives have a fitted effect of over 35% in size
# Summary of the method: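 In this qHTS format, a 1 hr compound treatment of HepG2 cells precedes Mito-MPS staining, and membrane potential is judged from aggregate (red) against monomer (green) fluorescence intensity.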
# [20] = target: Nuclear receptor subfamily 1 group I member 2 (Rattus norvegicus) (UniProt Q9R1A7); test: qHTS assay for small molecule activators of the rat pregnane X receptor (rPXR) signaling pathway (AID 651751; call rule not given here; also: 0% is about no effect); details: rPXR reporter cells, luciferase (One-Glo), 24 h
# Sequence of Nuclear receptor subfamily 1 group I member 2 (Rattus norvegicus) (Q9R1A7 whole entry, looked up): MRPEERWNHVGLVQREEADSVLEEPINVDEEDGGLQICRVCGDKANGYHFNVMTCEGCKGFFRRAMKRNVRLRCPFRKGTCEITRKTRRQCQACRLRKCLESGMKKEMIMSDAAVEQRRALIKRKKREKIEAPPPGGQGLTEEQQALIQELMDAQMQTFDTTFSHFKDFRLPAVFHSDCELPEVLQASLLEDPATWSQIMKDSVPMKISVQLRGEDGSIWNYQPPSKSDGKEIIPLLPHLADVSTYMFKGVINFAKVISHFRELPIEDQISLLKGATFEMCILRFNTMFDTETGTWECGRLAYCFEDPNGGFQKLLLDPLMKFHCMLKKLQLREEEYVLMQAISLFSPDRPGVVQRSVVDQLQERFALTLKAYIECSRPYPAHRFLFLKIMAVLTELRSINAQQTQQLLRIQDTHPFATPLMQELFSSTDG
# Sequence of Glucocorticoid receptor (Homo sapiens) (P04150 whole entry, looked up): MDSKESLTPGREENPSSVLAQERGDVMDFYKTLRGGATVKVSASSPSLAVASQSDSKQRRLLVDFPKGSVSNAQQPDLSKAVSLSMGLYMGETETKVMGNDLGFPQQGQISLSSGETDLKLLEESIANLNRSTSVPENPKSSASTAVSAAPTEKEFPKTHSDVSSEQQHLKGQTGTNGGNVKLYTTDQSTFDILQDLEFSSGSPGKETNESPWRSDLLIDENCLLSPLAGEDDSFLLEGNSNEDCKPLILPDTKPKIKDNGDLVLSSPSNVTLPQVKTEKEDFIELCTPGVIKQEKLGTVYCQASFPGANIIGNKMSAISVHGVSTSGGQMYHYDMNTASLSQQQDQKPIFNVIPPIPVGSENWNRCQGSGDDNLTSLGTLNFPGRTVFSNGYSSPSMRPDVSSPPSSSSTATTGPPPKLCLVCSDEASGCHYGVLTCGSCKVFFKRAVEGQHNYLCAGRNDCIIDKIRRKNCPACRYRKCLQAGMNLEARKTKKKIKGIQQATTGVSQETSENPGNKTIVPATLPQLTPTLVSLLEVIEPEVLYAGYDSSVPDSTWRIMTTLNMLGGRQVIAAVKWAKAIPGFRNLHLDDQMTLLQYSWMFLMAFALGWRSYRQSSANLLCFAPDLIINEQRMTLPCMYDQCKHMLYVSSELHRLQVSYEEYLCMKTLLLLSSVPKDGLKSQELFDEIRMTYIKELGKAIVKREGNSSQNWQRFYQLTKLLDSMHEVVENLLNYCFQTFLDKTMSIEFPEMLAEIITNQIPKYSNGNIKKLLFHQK
# Sequence of Estrogen receptor (Homo sapiens) (P03372 whole entry, looked up): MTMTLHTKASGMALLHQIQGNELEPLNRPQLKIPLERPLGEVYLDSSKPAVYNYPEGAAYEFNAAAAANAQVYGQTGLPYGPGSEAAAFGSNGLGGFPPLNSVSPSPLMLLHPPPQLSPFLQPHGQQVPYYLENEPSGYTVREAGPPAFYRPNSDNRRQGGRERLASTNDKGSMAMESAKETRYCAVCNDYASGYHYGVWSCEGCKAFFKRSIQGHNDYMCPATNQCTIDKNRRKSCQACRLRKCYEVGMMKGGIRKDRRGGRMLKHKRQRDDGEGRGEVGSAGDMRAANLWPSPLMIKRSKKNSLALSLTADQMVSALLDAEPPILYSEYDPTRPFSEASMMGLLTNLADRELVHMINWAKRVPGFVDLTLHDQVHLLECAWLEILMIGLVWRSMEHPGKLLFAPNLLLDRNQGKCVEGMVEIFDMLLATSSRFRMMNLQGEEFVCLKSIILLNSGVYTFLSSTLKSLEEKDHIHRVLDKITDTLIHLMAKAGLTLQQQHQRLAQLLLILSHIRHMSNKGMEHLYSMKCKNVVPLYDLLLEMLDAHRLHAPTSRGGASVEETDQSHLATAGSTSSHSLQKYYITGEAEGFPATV
# Sequence of Androgen receptor (Homo sapiens) (P10275 whole entry, looked up): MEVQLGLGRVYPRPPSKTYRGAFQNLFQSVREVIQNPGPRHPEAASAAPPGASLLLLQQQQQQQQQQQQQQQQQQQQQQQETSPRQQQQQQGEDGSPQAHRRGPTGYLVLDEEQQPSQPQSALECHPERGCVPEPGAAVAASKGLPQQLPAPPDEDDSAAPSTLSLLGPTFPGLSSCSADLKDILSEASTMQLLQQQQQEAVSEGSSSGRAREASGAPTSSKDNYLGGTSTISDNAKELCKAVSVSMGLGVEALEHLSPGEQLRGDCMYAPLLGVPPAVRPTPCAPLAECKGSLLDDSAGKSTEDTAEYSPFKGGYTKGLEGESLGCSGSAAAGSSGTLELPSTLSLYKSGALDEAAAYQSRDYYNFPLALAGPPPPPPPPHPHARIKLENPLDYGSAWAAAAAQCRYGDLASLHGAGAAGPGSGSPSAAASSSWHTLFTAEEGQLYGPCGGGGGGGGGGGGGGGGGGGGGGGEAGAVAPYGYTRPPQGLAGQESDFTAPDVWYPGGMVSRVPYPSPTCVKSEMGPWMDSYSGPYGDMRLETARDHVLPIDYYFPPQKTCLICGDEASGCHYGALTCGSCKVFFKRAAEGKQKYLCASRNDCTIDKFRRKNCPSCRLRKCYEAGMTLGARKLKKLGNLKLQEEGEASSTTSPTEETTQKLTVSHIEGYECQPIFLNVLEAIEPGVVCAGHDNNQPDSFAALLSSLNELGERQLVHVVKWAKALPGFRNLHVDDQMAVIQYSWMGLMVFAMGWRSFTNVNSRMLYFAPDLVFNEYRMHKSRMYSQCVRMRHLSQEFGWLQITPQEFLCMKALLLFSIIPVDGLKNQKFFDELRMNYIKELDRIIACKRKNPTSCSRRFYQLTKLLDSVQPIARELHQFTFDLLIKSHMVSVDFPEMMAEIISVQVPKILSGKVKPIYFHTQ
# Sequence of Retinoic acid receptor RXR-alpha (Homo sapiens) (P19793 whole entry, looked up): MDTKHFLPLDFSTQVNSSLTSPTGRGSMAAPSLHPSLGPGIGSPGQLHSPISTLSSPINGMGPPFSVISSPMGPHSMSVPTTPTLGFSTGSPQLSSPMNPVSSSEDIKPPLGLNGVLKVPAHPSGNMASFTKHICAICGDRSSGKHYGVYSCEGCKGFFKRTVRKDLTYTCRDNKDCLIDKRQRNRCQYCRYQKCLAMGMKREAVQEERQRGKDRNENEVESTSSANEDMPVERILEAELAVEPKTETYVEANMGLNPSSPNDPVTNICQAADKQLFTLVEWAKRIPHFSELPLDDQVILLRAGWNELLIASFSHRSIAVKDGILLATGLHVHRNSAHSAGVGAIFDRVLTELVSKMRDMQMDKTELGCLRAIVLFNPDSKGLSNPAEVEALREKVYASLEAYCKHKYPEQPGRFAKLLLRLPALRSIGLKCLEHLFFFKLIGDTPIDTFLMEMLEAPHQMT
SMILES,"parasite growth, % of control (lower = inhibition) [1]","growth, % of control [2]",Potency [3],Potency [4],Potency [5],Potency [6],Potency [7],outcome [8],outcome [9],outcome [10],outcome [11],Potency [12],outcome [13],outcome [14],activation [15],outcome [16],max response [17] [%],max response [18],outcome [19],max response [20]
CC1CC2C3CCC4=CC(=O)C=C[C@@]4(C)[C@]3(F)C(O)C[C@]2(C)[C@]1(O)C(=O)CO (stereo not given in full),44.9% [at 28.5 µM],11.4% [at 28.5 µM],,,,,,,,,,,,,,,,,,
CN(C)CCOC(c1ccccc1)c1ccccc1 (tested in a mixture with another compound),,,> 92 µM (inactive),> 92 µM (inactive),> 92 µM (inactive),> 92 µM (inactive),> 92 µM (inactive),inactive,inactive,inactive,inactive,25.1 µM (active),inactive,inactive,1.99% (inactive),inactive,3.3,-6.76% (inactive),inactive,-6.62% (inactive)
